Laboratory results taken from the supplement of paper PMC4022240.
± gives the standard deviation.

T1: HaloTag-ATRX ADD domain (163-292)
T1 chain: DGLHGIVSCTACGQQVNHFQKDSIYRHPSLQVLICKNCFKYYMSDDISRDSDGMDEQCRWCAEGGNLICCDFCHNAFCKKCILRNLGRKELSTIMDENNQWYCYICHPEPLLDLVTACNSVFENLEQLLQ

B1: Unmod H3 variant A I H A K R V T I M P K D (peptide)
chain: AIHAKRVTIMPKD
B2: Unmod H3 variant R K S A P S T G G V K K P (peptide)
chain: RKSAPSTGGVKKP
B3: Unmod H4 variant G G V K R I S G L I Y E E (peptide)
chain: GGVKRISGLIYEE
B4: Unmod H4 variant I Q G I T K P A I R R L A (peptide)
chain: IQGITKPAIRRLA
B5: Unmod H3 variant A T K A A R K S A P S T G (peptide)
chain: ATKAARKSAPSTG
B6: Unmod H4 variant V L R D N I Q G I T K P A (peptide)
chain: VLRDNIQGITKPA
B7: Unmod H4 variant G G K G L G K G G A K R H (peptide)
chain: GGKGLGKGGAKRH
B8: Unmod H3 variant P F Q R L V R E I A Q D F (peptide)
chain: PFQRLVREIAQDF
B9: Unmod H4 variant S G R G K G G K G L G K G (peptide)
chain: SGRGKGGKGLGKG
B10: Unmod H3 variant R K S A P A T G G V K K P (peptide)
chain: RKSAPATGGVKKP
B11: Unmod H4 variant K R H R K V L R D N I Q G (peptide)
chain: KRHRKVLRDNIQG
B12: Unmod H3 variant R V T I M P K D I Q L A R (peptide)
chain: RVTIMPKDIQLAR
B13: Unmod H3 variant V G L F E D T N L C A I H (peptide)
chain: VGLFEDTNLCAIH
B14: Unmod H4 variant G K G G A K R H R K V L R (peptide)
chain: GKGGAKRHRKVLR
B15: Unmod H3 variant A T G G V K K P H R Y R P (peptide)
chain: ATGGVKKPHRYRP
B16: Unmod H3 variant A L Q E A S E A Y L V G L (peptide)
chain: ALQEASEAYLVGL
B17: Unmod H3 variant A L Q E A C E A Y L V G L (peptide)
chain: ALQEACEAYLVGL
B18: Unmod H3 variant V R E I A Q D F K T D L R (peptide)
chain: VREIAQDFKTDLR
B19: Unmod H3 variant A T K A A R K S A P A T G (peptide)
chain: ATKAARKSAPATG
B20: Unmod H3 variant Q D F K T D L R F Q S S A (peptide)
chain: QDFKTDLRFQSSA

Target: T1, HaloTag-ATRX ADD domain (163-292)
Assay: peptide microarray binding signal (635 nm), min-max normalized on array (fraction of array maximum); higher = stronger binding
Conditions: peptide region: Unmod H3 variant; binder concentration: 50 nM
How it was run: (§1)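 Histone 13-mer peptide–cellulose conjugates were printed in triplicate on nitrocellulose with a Cy3 tracer, then blocked overnight at 4°C. Arrays were probed for 1 h at 4°C with biotin-labelled HaloTag reader fusions (10 nM to 1 μM) plus streptavidin-Alexa Fluor 647, or with rabbit histone antibodies (1:10,000 to 1:2,000) plus anti-rabbit Alexa 647. An Axon GenePix 4000B scanned 635 nm for signal and 532 nm for misprints. Binding signal is the triplicate-spot mean intensity, min-max scaled per library.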

Binder | peptide microarray binding signal
B1 | 0.00414 ± 0.00014
B2 | 0.002821 ± 2.4e-05
B5 | 0.00285 ± 0.00016
B8 | 0.0275 ± 0.0017
B10 | 0.00398 ± 4.1e-05
B12 | 0.00552 ± 9e-05
B13 | 0.00179 ± 3.6e-05
B15 | 0.00552 ± 0.0011
B16 | 0.001818 ± 8.5e-06
B17 | 0.00166 ± 5.9e-05
B18 | 0.00495 ± 9.5e-05
B19 | 0.00646 ± 0.00048
B20 | 0.00483 ± 6.5e-05

Same assay, conditions: peptide region: Unmod H3 variant; binder concentration: 500 nM

Binder | peptide microarray binding signal
B1 | 0.0132 ± 0.00021
B2 | 0.0103 ± 0.00037
B5 | 0.00757 ± 0.00026
B8 | 0.0328 ± 0.0016
B10 | 0.0111 ± 0.0002
B12 | 0.0187 ± 0.001
B13 | 0.0031 ± 4.8e-05
B15 | 0.00938 ± 0.0008
B16 | 0.00233 ± 5.1e-05
B17 | 0.00148 ± 3.6e-05
B18 | 0.0115 ± 0.00061
B19 | 0.0104 ± 0.0015
B20 | 0.011 ± 0.00018

Target: HaloTag-ING2 PHD (mouse Ing2 200-280)
Assay: as above
Conditions: peptide region: Unmod H3 variant; binder concentration: 10 nM
How it was run: as §1

Binder | peptide microarray binding signal
B1 | 0.00507 ± 0.00019
B2 | 0.00674 ± 8.2e-05
B5 | 0.0164 ± 0.0095
B8 | 0.01385 ± 8.4e-05
B10 | 0.008 ± 0.00021
B12 | 0.0177 ± 0.00085
B13 | 0.002686 ± 1.5e-05
B15 | 0.00537 ± 0.00055
B16 | 0.00292 ± 5.6e-05
B17 | 0.00179 ± 2.8e-05
B18 | 0.00853 ± 0.00018
B19 | 0.00776 ± 0.00056
B20 | 0.00973 ± 0.00021

Same assay, conditions: peptide region: Unmod H3 variant; binder concentration: 100 nM

Binder | peptide microarray binding signal
B1 | 0.0196 ± 0.0021
B2 | 0.0212 ± 0.0031
B5 | 0.00943 ± 0.00062
B8 | 0.0259 ± 0.0054
B10 | 0.021 ± 0.00036
B12 | 0.0422 ± 0.0028
B13 | 0.00241 ± 4e-05
B15 | 0.0186 ± 0.0068
B16 | 0.00206 ± 7.3e-05
B17 | 0.00163 ± 4.4e-05
B18 | 0.0134 ± 0.00073
B19 | 0.015 ± 0.0022
B20 | 0.0168 ± 0.0012

Target: anti-H3K4me3 antibody ab8580
Assay: as above
Conditions: peptide region: Unmod H3 variant; binder concentration: 1:2,000 dilution
How it was run: as §1

Binder | peptide microarray binding signal
B1 | 0.000849 ± 2.3e-05
B2 | 0.000963 ± 5e-05
B5 | 0.00109 ± 3.3e-05
B8 | 0.00315 ± 0.00022
B10 | 0.000831 ± 5.9e-05
B12 | 0.00585 ± 0.00079
B13 | 0.000472 ± 9.3e-06
B15 | 0.000585 ± 3.7e-05
B16 | 0.0004719 ± 4.7e-06
B17 | 0.0004342 ± 4.3e-06
B18 | 0.00247 ± 5.5e-05
B19 | 0.00119 ± 3.4e-05
B20 | 0.00276 ± 8.1e-05

Same assay, conditions: peptide region: Unmod H3 variant; binder concentration: 1:10,000 dilution

Binder | peptide microarray binding signal
B1 | 0.00211
B2 | 0.000799 ± 8.3e-06
B5 | 0.001312 ± 1.3e-05
B8 | 0.00759 ± 0.00028
B10 | 0.001312 ± 1.3e-05
B12 | 0.00782 ± 0.00068
B13 | 0.000628 ± 6.7e-06
B15 | 0.000456 ± 1.3e-05
B16 | 0.000799 ± 8.3e-06
B17 | 0.000628 ± 6.7e-06
B18 | 0.00474 ± 0.00018
B19 | 0.001712 ± 1.6e-05
B20 | 0.00542 ± 0.0011

Target: anti-H3K9me3 antibody ab8898
Assay: as above
Conditions: peptide region: Unmod H3 variant; binder concentration: 1:2,000 dilution
How it was run: as §1

Binder | peptide microarray binding signal
B1 | 0.000513 ± 1.3e-05
B2 | 0.000468 ± 9e-06
B5 | 0.000695 ± 2.7e-05
B8 | 0.00316 ± 0.00013
B10 | 0.000529 ± 1.3e-05
B12 | 0.00403 ± 0.00079
B13 | 0.000287 ± 7.8e-06
B15 | 0.000227 ± 7.1e-06
B16 | 0.000453 ± 1.5e-05
B17 | 0.000393 ± 1.4e-05
B18 | 0.00248 ± 0.00019
B19 | 0.00142 ± 9.9e-05
B20 | 0.00157 ± 6.5e-05

Same assay, conditions: peptide region: Unmod H3 variant; binder concentration: 1:10,000 dilution

Binder | peptide microarray binding signal
B1 | 0.000692 ± 7.3e-06
B2 | 0.000634
B5 | 0.000923 ± 9.6e-06
B8 | 0.00427 ± 5.7e-05
B10 | 0.000692 ± 7.3e-06
B12 | 0.00375 ± 0.00014
B13 | 0.000807
B15 | 0.000461 ± 8.7e-06
B16 | 0.000634
B17 | 0.000519 ± 5.6e-06
B18 | 0.00259 ± 9.2e-05
B19 | 0.00127 ± 1.3e-05
B20 | 0.00202 ± 3.2e-05

Target: T1, HaloTag-ATRX ADD domain (163-292)
Assay: as above
Conditions: peptide region: Unmod H4 variant; binder concentration: 50 nM
How it was run: as §1

Binder | peptide microarray binding signal
B3 | 0.00323 ± 0.00011
B4 | 0.0496 ± 0.0034
B6 | 0.0154 ± 0.00068
B7 | 0.00373 ± 6.8e-05
B9 | 0.00426 ± 0.00016
B11 | 0.00636 ± 0.00015
B14 | 0.00508 ± 0.0001

Same assay, conditions: peptide region: Unmod H4 variant; binder concentration: 500 nM

Binder | peptide microarray binding signal
B3 | 0.0107 ± 0.006
B4 | 0.0842 ± 0.0024
B6 | 0.0293 ± 0.0022
B7 | 0.011 ± 0.0003
B9 | 0.009 ± 0.00081
B11 | 0.0147 ± 0.00085
B14 | 0.0113 ± 0.00031

Target: HaloTag-ING2 PHD (mouse Ing2 200-280)
Assay: as above
Conditions: peptide region: Unmod H4 variant; binder concentration: 10 nM
How it was run: as §1

Binder | peptide microarray binding signal
B3 | 0.00507 ± 0.0008
B4 | 0.0565 ± 0.0092
B6 | 0.0201 ± 0.00092
B7 | 0.0132 ± 0.0071
B9 | 0.00412 ± 0.00013
B11 | 0.00549 ± 9.7e-05
B14 | 0.00292 ± 0.00011

Same assay, conditions: peptide region: Unmod H4 variant; binder concentration: 100 nM

Binder | peptide microarray binding signal
B3 | 0.0272 ± 0.027
B4 | 0.119 ± 0.019
B6 | 0.0672 ± 0.0023
B7 | 0.0147 ± 0.00057
B9 | 0.0136 ± 0.0012
B11 | 0.0208 ± 0.0048
B14 | 0.00836 ± 0.00085

Target: anti-H3K4me3 antibody ab8580
Assay: as above
Conditions: peptide region: Unmod H4 variant; binder concentration: 1:2,000 dilution
How it was run: as §1

Binder | peptide microarray binding signal
B3 | 0.000755 ± 7e-05
B4 | 0.0125 ± 0.0012
B6 | 0.0064 ± 0.00045
B7 | 0.000547 ± 1.1e-05
B9 | 0.000831 ± 3.2e-05
B11 | 0.000774 ± 7e-06
B14 | 0.000472 ± 9.3e-06

Same assay, conditions: peptide region: Unmod H4 variant; binder concentration: 1:10,000 dilution

Binder | peptide microarray binding signal
B3 | 0.00126 ± 5.7e-05
B4 | 0.0159 ± 0.0013
B6 | 0.0089 ± 0.0011
B7 | 0.00114 ± 2.3e-05
B9 | 0.00108 ± 1.9e-05
B11 | 0.00114 ± 1.2e-05
B14 | 0.000856 ± 1.8e-05

Target: anti-H3K9me3 antibody ab8898
Assay: as above
Conditions: peptide region: Unmod H4 variant; binder concentration: 1:2,000 dilution
How it was run: as §1

Binder | peptide microarray binding signal
B3 | 0.000664 ± 7.4e-05
B4 | 0.00663 ± 0.00078
B6 | 0.00264 ± 0.00015
B7 | 0.0003775 ± 3.7e-06
B9 | 0.000438 ± 8.5e-06
B11 | 0.000604 ± 4.7e-05
B14 | 0.000302 ± 3.1e-06

Same assay, conditions: peptide region: Unmod H4 variant; binder concentration: 1:10,000 dilution

Binder | peptide microarray binding signal
B3 | 0.000923 ± 3.4e-05
B4 | 0.00957 ± 0.00076
B6 | 0.00323 ± 9.4e-05
B7 | 0.00075 ± 7.9e-06
B9 | 0.000692 ± 7.3e-06
B11 | 0.00104 ± 2.8e-05
B14 | 0.00075 ± 7.9e-06
